“And” between values parts separate entries of the source, which are not always exact repeats. Equal entries are not always repeated. Records with an inconclusive call do not appear. The source made the active and inactive calls. Unless noted, calls follow the shape of the dose curve; as a rule, active = well fitted curve in the direction sought with a large enough effect in the repeat runs; inconclusive = weak or mixed curves; inactive = no such curve, though single readings can be large; an effect the other way counts as inactive or inconclusive.
Key:
[1] = qHTS assay to identify small molecule antagonists of the estrogen receptor alpha (ER-alpha) signaling pathway using the BG1 cell line in the presence of 0.1 nM 17-beta-estradiol - cell viability counter screen (AID 1259241); conditions: VM7Luc4E2 (BG1) viability, CellTiter-Fluor protease, 22 h, 0.1 nM estradiol agonist added; series mostly up to 92.4 µM; also: nearly all actives have a fitted effect of over 40% in size; also: potency is read from the fitted curve at half-maximal effect
In short: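 VM7Luc4E2 cells (endogenous ER-alpha, 4×ERE-luciferase), hormone-starved 5 days in charcoal-stripped FBS, were treated with compounds plus 0.1 nM 17beta-estradiol for 22 hr at 37C; viability read in same wells as CellTiter-Fluor live-cell protease fluorescence.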

[2] = qHTS assay to identify small molecule antagonists of the androgen receptor (AR) signaling pathway using the MDA cell line in the presence of 0.5 nM R1881 - cell viability counter screen (AID 1259242); conditions: MDA-kb2 viability, CellTiter-Fluor protease fluorescence, 16 h; series mostly up to 92.4 µM; also: nearly all actives have a fitted effect of over 45% in size
In short: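 Viability of MDA-kb2 cells was multiplexed with the luciferase AR readout; after 16 hr with compounds and R1881 at 0.5 nM final, CellTiter-Fluor fluorescence was recorded.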

[3] = qHTS assay to identify small molecule HDAC inhibitors (AID 1259364); conditions: HCT-116 HDAC-Glo I/II luminescence, 2 h; series mostly up to 92.4 µM; also: potency is read from the fitted curve at half-maximal effect;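 also: wild-type HCT-116 cells with endogenous class I/II HDAC activity; nearly all actives have a fitted effect of over 45% in size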; as to activity change, negative = inhibition: top concentration of the series differs between compounds
In short: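 Read-out: luminescence of HDAC-Glo I/II reagent, 30 min RT, reflecting class I/II deacetylase activity in whole HCT-116 cells pre-exposed 2 h to DMSO-dissolved compounds.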

[4] = qHTS assay to identify small molecule HDAC inhibitors - cell viability counter screen (AID 1259365); conditions: HCT-116 viability, CellTiter-Glo ATP luminescence, 2 h; series mostly up to 92.4 µM; also: nearly all actives have a fitted effect of over 50% in size
In short: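 Wild-type HCT-116 cells were seeded at 1,500 per well, incubated overnight at 37 C, then exposed to compounds in DMSO for 2hr. Viability was read by CellTiter-Glo luminescence after 30min at room temperature.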

[5] = qHTS assay to identify small molecule agonists of the sonic hedgehog signaling (Shh) pathway - cell viability counter screen (AID 1259366); conditions: NIH/3T3 Gli1-Luc viability, CellTiter-Fluor, 24 h; series mostly up to 92.4 µM; also: nearly all actives have a fitted effect of over 50% in size; also: potency is read from the fitted curve at half-maximal effect
In short: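 NIH/3T3-derived 3T3 Gli1-Luc cells (stable Gli1-responsive firefly luciferase reporter) were seeded, rested 4 hr at 37 C/5% CO2, then exposed to compounds in DMSO for 24 hr; viability was read by CellTiter-Fluor fluorescence in the same wells.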

[6] = qHTS assay to identify small molecule antagonists of the sonic hedgehog signaling (Shh) pathway - cell viability counter screen (AID 1259367); conditions: NIH/3T3 Gli1-Luc viability, CellTiter-Fluor, 24 h; series mostly up to 92.4 µM; also: nearly all actives have a fitted effect of over 55% in size; also: potency is read from the fitted curve at half-maximal effect
In short: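 Seed 3T3 Gli1-Luc cells at 2,000 per well; incubate 4 hr; add compound in DMSO, then conditioned medium; incubate at 37C with 5% CO2; add CellTiter-Fluor after 23 hr; read fluorescence 1 hr later.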

[7] = qHTS assay to identify small molecule agonists of the sonic hedgehog signaling (Shh) pathway (AID 1259368; calls by dose curve; also: nearly all actives have a fitted effect of over 15% in size); conditions: NIH/3T3 Gli1-Luc reporter, luciferase, 24 h; series mostly up to 92.4 µM
In short: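 A Gli1 transcriptional response element controlled firefly luciferase in 3T3Gli1-Luc cells. Compounds and a positive control were added 4 hr after plating, and cells were incubated a further 24 hr at 37 C before luminescence detection.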

[8] = molecular target: Androgen receptor (Homo sapiens) (UniProt P10275); assay: qHTS assay to identify small molecule antagonists of the androgen receptor (AR) signaling pathway using the MDA cell line in the presence of 0.5 nM R1881 (AID 1259243); conditions: MDA-kb2 MMTV-luciferase, R1881 0.5 nM, 16 h; series mostly up to 92.4 µM; also: nearly all actives have a fitted effect of over 50% in size; also: potency is read from the fitted curve at half-maximal effect
In short: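 Reporter cells cultured without CO2 receive test chemicals, then 0.5 nM R1881 final; after 16 hr at 37C, ONE-Glo is added and light output recorded.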

[9] = molecular target: Estrogen receptor (Homo sapiens) (UniProt P03372); assay: qHTS assay to identify small molecule antagonists of the estrogen receptor alpha (ER-alpha) signaling pathway using the BG1 cell line in the presence of 0.1 nM 17-beta-estradiol (AID 1259244); conditions: VM7Luc4E2 (BG1) ERE-luciferase, antagonist mode, 0.1 nM E2, 22 h; series mostly up to 92.4 µM; also: nearly all actives have a fitted effect of over 50% in size
In short: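 Estradiol at 0.1 nM (final) stimulates the endogenous ER-alpha of VM7Luc4E2 cells carrying an ERE-driven luciferase; compounds are co-incubated 22 h at 37C and luciferase output quantified by luminescence.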

[10] = qHTS assay to identify small molecule phospholipidosis (PLD) inducers (AID 1259344; active = well fitted curve in the direction sought with a large enough effect; an effect the other way counts as inactive or inconclusive); conditions: HepG2 phospholipidosis, LipidTOX Red imaging, 24 h; series mostly up to 38.3 µM
In short: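 Quantitative HTS in HepG2: compound plus LipidTOX Red dye for 24 h, paraformaldehyde fixation with Hoechst 33342, widefield high-content imaging; amiodarone as positive and DMSO as negative control.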
% is scaled to controls: 0 for no effect and ±100 for the full control effect.

Sequence of Androgen receptor (Homo sapiens) (P10275 whole entry, looked up): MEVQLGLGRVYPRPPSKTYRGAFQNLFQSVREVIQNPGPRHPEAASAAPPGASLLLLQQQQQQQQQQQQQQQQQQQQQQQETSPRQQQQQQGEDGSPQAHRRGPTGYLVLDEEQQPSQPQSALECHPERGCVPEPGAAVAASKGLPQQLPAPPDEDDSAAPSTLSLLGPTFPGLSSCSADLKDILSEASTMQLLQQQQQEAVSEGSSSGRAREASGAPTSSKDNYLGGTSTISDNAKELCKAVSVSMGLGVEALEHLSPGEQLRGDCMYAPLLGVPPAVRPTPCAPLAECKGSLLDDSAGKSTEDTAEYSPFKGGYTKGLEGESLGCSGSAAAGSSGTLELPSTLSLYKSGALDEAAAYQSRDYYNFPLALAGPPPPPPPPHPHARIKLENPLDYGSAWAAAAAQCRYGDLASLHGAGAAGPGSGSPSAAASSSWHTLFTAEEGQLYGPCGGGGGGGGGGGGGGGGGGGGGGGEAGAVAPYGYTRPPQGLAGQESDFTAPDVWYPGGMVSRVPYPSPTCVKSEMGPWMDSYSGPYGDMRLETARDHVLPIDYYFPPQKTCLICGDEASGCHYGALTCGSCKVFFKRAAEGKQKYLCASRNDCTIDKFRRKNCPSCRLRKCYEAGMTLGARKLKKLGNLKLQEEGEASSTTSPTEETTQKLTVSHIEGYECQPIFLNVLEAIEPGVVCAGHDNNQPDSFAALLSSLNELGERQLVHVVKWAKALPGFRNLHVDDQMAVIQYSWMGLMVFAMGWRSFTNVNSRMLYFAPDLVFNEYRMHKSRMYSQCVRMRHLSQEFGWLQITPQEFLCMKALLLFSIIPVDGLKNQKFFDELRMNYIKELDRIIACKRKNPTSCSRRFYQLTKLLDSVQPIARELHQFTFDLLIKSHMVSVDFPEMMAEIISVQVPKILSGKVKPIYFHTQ
Sequence of Estrogen receptor (Homo sapiens) (P03372 whole entry, looked up): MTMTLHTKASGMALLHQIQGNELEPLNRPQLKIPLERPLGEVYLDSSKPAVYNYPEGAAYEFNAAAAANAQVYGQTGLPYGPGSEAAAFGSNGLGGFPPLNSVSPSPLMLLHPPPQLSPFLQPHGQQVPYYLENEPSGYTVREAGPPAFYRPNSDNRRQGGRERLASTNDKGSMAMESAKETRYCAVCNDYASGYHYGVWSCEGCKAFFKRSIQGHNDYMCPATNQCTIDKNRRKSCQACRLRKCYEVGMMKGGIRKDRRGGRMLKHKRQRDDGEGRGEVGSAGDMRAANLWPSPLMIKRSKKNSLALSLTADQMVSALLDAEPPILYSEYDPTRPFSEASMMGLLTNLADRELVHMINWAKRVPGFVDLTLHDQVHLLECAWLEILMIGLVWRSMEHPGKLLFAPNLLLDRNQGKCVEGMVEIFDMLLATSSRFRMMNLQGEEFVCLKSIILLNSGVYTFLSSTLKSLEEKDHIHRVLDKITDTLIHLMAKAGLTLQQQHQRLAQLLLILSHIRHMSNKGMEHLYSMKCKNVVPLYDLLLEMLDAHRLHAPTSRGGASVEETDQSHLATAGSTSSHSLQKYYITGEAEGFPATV

O=C(O)C(Cl)(Cl)Br
inactive: Potency [1] | Potency [2] | Potency [3] | Potency [4] | Potency [5] | Potency [6] | Potency [7]

O=C(O)c1cc(Cl)ccc1Cl
inactive: Potency [1] | Potency [2] | Potency [3] | Potency [4] | Potency [5] | Potency [6]

CCCC[P+](CC)(CCCC)CCCC (tested in a mixture with another compound)
inactive: Potency [1] | Potency [2] | Potency [3] | Potency [4] | Potency [6] | Potency [7]

N#CC(C#N)=Cc1ccc(O)c(O)c1
inactive: Potency [1] | Potency [8] | Potency [9] | outcome [10] | Potency [3] | Potency [4] | Potency [5] | Potency [6]

Cc1cnc(C2=NC(C)(C(C)C)C(=O)N2)c(C(=O)O)c1 (centres undefined)
inactive: Potency [1] | Potency [8] | Potency [9] | Potency [3] | Potency [5] | Potency [6] | Potency [7]

CCCCCCCCCCCCN=C(N)N
inactive: activity change, negative = cytotoxicity [1] 2.27% [at 3.27 µM] | viability change, negative = cytotoxic [2] -1.29% [at 3.26 µM] | activity change, negative = inhibition [3] 5.66% [at 3.27 µM] | activity change, negative = cytotoxicity [4] -3.51% [at 3.27 µM] | viability change, negative = cytotoxic [5] 23.3% [at 3.27 µM]

O=[N+]([O-])O[C@H]1CO[C@H]2[C@@H]1OC[C@H]2O[N+](=O)[O-]
inactive: Potency [1] | Potency [9] | outcome [10] | Potency [3] | Potency [4] | Potency [6] | Potency [7]

C=CCSSCC=C
inactive: Potency [1] | Potency [2] | Potency [3] | Potency [4] | Potency [5] | Potency [7]

OCCCl
inactive: Potency [1] | Potency [2] | Potency [3] | Potency [4] | Potency [5] | Potency [6] | Potency [7]

NP(N)(=O)NC(=O)c1ccc(F)cc1
inactive: Potency [1] | Potency [8] | Potency [9] | outcome [10] | Potency [3] | Potency [4] | Potency [5] | Potency [6] | Potency [7]

N#CC1(N=NC2(C#N)CCCCC2)CCCCC1
inactive: Potency [1] | Potency [2] | Potency [3] | Potency [4] | Potency [6] | Potency [7]

Nc1cccc2ccccc12
inactive: Potency [1] | Potency [2] | Potency [3] | Potency [4] | Potency [5] | Potency [6] | Potency [7]

C=CCOC(=O)C(C)(C)OC(=O)c1cc(-n2c(=O)cc(C(F)(F)F)n(C)c2=O)ccc1Cl
inactive: Potency [1] | Potency [2] | Potency [3] | Potency [4] | Potency [5] | Potency [6] | Potency [7]

Nc1ccccc1C(=O)OCCc1ccccc1
active: Potency [3] 9.73 µM and 3.86 µM
inactive: Potency [1] | Potency [2] | Potency [4] | Potency [5] | Potency [6]

CC(Cl)C(=O)O (centres undefined)
inactive: Potency [1] | Potency [8] | Potency [3] | Potency [4] | Potency [5]

C[CH2][Hg][S]c1ccccc1C(=O)O
active: Potency [1] 21.7 µM and 5.96 µM | Potency [8] 7.7 µM and 7.5 µM | Potency [3] 19.3 µM and 23.7 µM | Potency [5] 1.72 µM and 1.19 µM | Potency [6] 1.93 µM and 5.96 µM
inactive: outcome [10] | Potency [4] | Potency [7]

c1ccc2c(c1)-c1cccc3cccc-2c13
inactive: Potency [1] | Potency [2] | Potency [3] | Potency [4] | Potency [6] | Potency [7]

CC1(C)[C@H](C(=O)O[C@H](C#N)c2cccc(Oc3ccccc3)c2)[C@@H]1C=C(Br)Br
inactive: Potency [1] | Potency [8] | Potency [3] | Potency [4] | Potency [5]

CC1(C)CC(=O)CC(C)(C)N1[O]
inactive: Potency [1] | Potency [2] | Potency [3] | Potency [4] | Potency [5] | Potency [6]

CC(C)(C#N)C(C)(C)C#N
inactive: Potency [1] | Potency [2] | Potency [3] | Potency [7]

Cc1ccc(N)c(C)c1
inactive: Potency [1] | Potency [2] | Potency [3] | Potency [4] | Potency [5] | Potency [6] | Potency [7]

C=CCc1ccc(OC(=O)Cc2ccccc2)c(OC)c1
inactive: Potency [1] | Potency [2] | Potency [3] | Potency [4] | Potency [5] | Potency [6] | Potency [7]

CCOC(=O)C1OC1(C)c1ccccc1 (centres undefined)
inactive: Potency [1] | Potency [2] | Potency [3] | Potency [4] | Potency [5] | Potency [7]

CC(C)CCCCCCCOC(=O)c1ccccc1C(=O)OCCCCCCCC(C)C
inactive: Potency [1] | Potency [2] | Potency [3] | Potency [4] | Potency [5] | Potency [6] | Potency [7]

O=C(O)COc1cc(Cl)c(Cl)cc1Cl
inactive: Potency [1] | Potency [8] | Potency [3] | Potency [5] | Potency [6] | Potency [7]

CCOP(=O)(SC(C)CC)N1CCSC1=O (centres undefined)
inactive: Potency [1] | Potency [2] | Potency [3] | Potency [4] | Potency [5] | Potency [7]

CCCCOC(=O)CCC(=O)OCCCC
inactive: Potency [1] | Potency [2] | Potency [3] | Potency [5] | Potency [6] | Potency [7]

CCCC1CCCCN1 (centres undefined)
inactive: Potency [1] | Potency [9] | outcome [10] | Potency [3] | Potency [5] | Potency [6]

CCCCCCCCP(=O)(O)O
inactive: Potency [1] | Potency [2] | Potency [3] | Potency [4] | Potency [5] | Potency [6] | Potency [7]

CCOC(C(=O)OCCN(C)C)(c1ccccc1)c1ccccc1
inactive: Potency [1] | Potency [2] | Potency [3] | Potency [4] | Potency [5] | Potency [7]

CC(C)(C)OOC(C)(C)CCC(C)(C)OOC(C)(C)C
inactive: Potency [1] | Potency [2] | Potency [3] | Potency [4] | Potency [5] | Potency [7]

ClCc1ccccc1Cl
inactive: Potency [1] | Potency [8] | Potency [3] | Potency [4] | Potency [5] | Potency [6] | Potency [7]

CC(Oc1cccc(Cl)c1)C(=O)O (centres undefined)
inactive: Potency [1] | Potency [2] | Potency [3] | Potency [5] | Potency [6]

O=S(=O)(c1ccccc1)c1ccccc1
inactive: Potency [1] | Potency [2] | Potency [3] | Potency [4] | Potency [5] | Potency [6] | Potency [7]

CCc1cnc(C2=NC(C)(C(C)C)C(=O)N2)c(C(=O)O)c1 (centres undefined)
inactive: Potency [1] | Potency [2] | Potency [3] | Potency [5] | Potency [6]

c1ccc2c(c1)sc1ccccc12
inactive: Potency [1] | Potency [9] | outcome [10] | Potency [3] | Potency [4] | Potency [5] | Potency [6]
